Compound activity as filed in PubChem.
Sa growth inh = blocks Staphylococcus aureus growth; S. aureus RN4220 growth, OD600, 20 h, 42 °C; hits give low values; relative growth, % (concentration not given with the values); 170,000 tested, 0.53% active; AID 720641;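 active means relative growth at most 50% at the other temperature and 20+ points below 30 °C, or under 10% at both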
S aureus helic = S. aureus DNA helicase inhibition; purified S. aureus helicase, fluorescence unwinding assay; inhibition, % (test concentration not listed); 120,000 tested, 0.05% active; in the data active means inhibition above about 25%, passing the limit was not always enough;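 further: 0% = mean of negative control wells and 100% = mean of positive control wells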
* = called active by the depositor; / = no result shown; ! = a repeat was not active. Only a selection was taken, and hits are over-represented in it overall.

SMILES | Sa growth inh | S aureus helic
CN(c1ccccc1)S(=O)(=O)c1ccc(C(=O)O)cc1 | 91 | 25
O=C(O)Cn1ccccc1=O | 44* | 7
CCCN(CCC)C(=O)C1=C(C)C(=O)OC12CCCCC2 | 83 | 4
Cc1ccc(/C=C2/Sc3ccc(C(=O)N4CCN(c5ccccc5F)CC4)cc3NC2=O)cc1 | 101 | 12
O=C(NCCc1ccccc1)c1ccc2c(c1)NC(=O)C1CCCN21 (stereo unspecified) | 110 | 10
CCc1cc(-c2[nH]ncc2-c2ccc(Br)cc2)c(O)cc1O | / | -17
CCN(CC)/N=N/c1[nH]nc2nc(C)cc(C)c12 | 7.2* | 10
O=C(O)CNCC(O)Cn1c2ccccc2c2ccccc21 (stereo unspecified) | 110 | 22
OCc1cncn1Cc1ccccc1 | 105 | /
CC(C)c1ccc(S(=O)(=O)/N=C2/C=C(Sc3ncn[nH]3)C(=O)c3ccccc32)cc1 | 1.2* | 16
CC1=NN(c2cccc(C(F)(F)F)c2)C(=O)C1 | 0.4* | -5
c1ccc(-n2nnnc2SSc2nnnn2-c2ccccc2)cc1 | 89 | -2
CC1CN(Cn2nc(-c3ccc4c(c3)OCO4)oc2=S)CC(C)O1 (stereo unspecified) | 80 | -11
COc1ccc(OCCCn2ccnc2)cc1 | 84 | 10
O=C(O)C1CC(=O)N(CCC23CC4CC(CC(C4)C2)C3)C(=Nc2ccc(Cl)cc2)S1 (stereo unspecified) | -0.5* | 18
O=C(N[C@@H](CO)[C@H](O)c1ccc([N+](=O)[O-])cc1)C(Cl)Cl | 0.2* | /
FC(F)(F)c1c[nH]c(=S)c(C(F)(F)F)c1 | 7.9* | /
CN(CC(=O)Nc1ncc(Cl)cc1Cl)Cc1ccc(Cl)cc1 | 93 | -4
COc1ccc(C(=O)/C=C2\N/C(=N\S(=O)(=O)c3ccc(N)cc3)NC2=O)cc1 | 96 | -28
COc1ccc(C2=N/C(=C\c3ccc(-c4ccc(S(=O)(=O)Nc5ncccn5)cc4)o3)C(=O)O2)cc1 | 98 | -249
O=C(Nc1ccc(Br)cc1)c1c[nH]c2ccccc2c1=O | 89 | -19
Cc1ccc(N2C(=O)c3ccccc3C2=O)cc1 | 101 | 4
Cc1ccc(CS(=O)(=O)c2ncc(Cl)c(C(=O)Nc3nnc(C(C)C)s3)n2)cc1 | 5.6* | /
CC(=O)c1c(C)[nH]n(-c2nc3ccccc3s2)c1=O | 163 | 17
Cc1ccc(Cl)cc1NC(=O)CC(O)(C(F)(F)F)C(F)(F)F | -0.8* | 5
SMILES | Sa growth inh | S aureus helic
CCC(C)S(=O)(=O)c1oc(-c2cccs2)nc1S(=O)(=O)c1ccccc1 (stereo unspecified) | 3.7* | /
Cc1cc(N2C(=O)CCC2=O)no1 | 101 | 5
CCCn1cnc2cc(NCc3ccc(Cl)cc3Cl)ccc21 | 0.5* | 3
CC(=O)Nc1sc(C)c(C)c1C(=O)OCC(=O)c1cc(C)n(C)c1C | 87 | -10
O=S(=O)(Nc1ccc(N2CCCCC2)cc1)c1ccc(-c2cc(C(F)(F)F)on2)s1 | 100 | -8
CCN(CC)S(=O)(=O)c1ccc(Cl)c(C(=O)N2c3ccccc3Sc3ccccc32)c1 | 91 | 11
CCS(=O)(=O)c1nnnn1-c1ccccc1S(C)(=O)=O | 89 | 3
CCC1CCc2[nH]c(=S)c(C#N)c(C(F)(F)F)c2C1 (stereo unspecified) | 8.0* | 16
CO[C@@]1(NC(=O)C(C(=O)O)c2ccc(O)cc2)C(=O)N2C(C(=O)O)=C(CSc3nnnn3C)CO[C@@H]21 (stereo partly specified) | 88 | /
CS(=O)c1sc(C(=O)OCc2ccccc2)c2c1C(=O)CC(C)(C)C2 (stereo unspecified) | -0.7* | /
CC(C)(C)NC(=S)Nc1cccc(C(F)(F)F)c1 | 0.1* | 3
Nc1ccc(CS(=O)(=O)c2ccc(Cl)cc2)c(Cl)c1 | 106 | /
c1ccc(-n2nnnc2Oc2cccc3cccnc23)cc1 | -0.3* | 6
c1ccc(-c2ccc(C(c3ccccc3)n3ccnc3)cc2)cc1 (stereo unspecified) | 1.6* | /
COc1ccc(-c2noc(CNC(C)(C)C)n2)cc1OC | 109 | 8
S=c1n(CN2CCCC2)nc2sc3ccccc3n12 | 39* | 0
O=C1N(Cc2ccccc2)c2ccccc2C1(O)c1nnc(-c2ccccc2)o1 (stereo unspecified) | 99 | -5
c1ccc(Nc2ncnc3ccccc23)cc1 | 96 | -13
CC(C)C(NC(=O)CSc1nnc(-c2ccc(F)cc2)o1)c1nc2ccccc2[nH]1 (stereo unspecified) | 101 | -5
CCOC(=O)c1sc2[nH]c(C(C)(C)C)cc(=O)c2c1C | 109 | 13
COC(=O)c1oc2ccc(Cl)cc2c1C | 116 | 2
Cc1ccc(OCC(=O)Nc2cccc3ccc(C)nc23)c(C)c1 | 99 | /
CCn1cc(C(=O)O)c(=O)c2cc(F)c(N3CCNC(C)C3)c(F)c21 (stereo unspecified) | -0.6* | /
Cc1nn(-c2ccccc2)c(C)c1CN(C)C(=O)c1cc(C2CC2)nn1-c1ccccc1 | 70 | 22
CN(CCCNCC1CC2C=CC1C2)c1ccccc1 (stereo unspecified) | 114 | -1
SMILES | Sa growth inh | S aureus helic
Cc1ccccc1Nc1nn2c(=O)c3ccc(C(=O)NCCC4=CCCCC4)cc3nc2s1 | 81 | 4
Cc1ccc(Cl)cc1N1CCN(Cn2sc3ccccc3c2=O)CC1 | -0.4* | 2
OC(CNCc1ccccc1)Cn1c2ccc(Cl)cc2c2cc(Cl)ccc21 (stereo unspecified) | -0.9* | -2
O=C(O)CSCc1csc2c1CCCC2 | 109 | -4
N=C1S/C(=C\c2ccc(F)cc2)C(=O)N1c1nccs1 | 5.1* | 18
O=C(NC(c1cccs1)c1ccc2cccnc2c1O)C1CCCCC1 (stereo unspecified) | 105 | 16
COc1ccc(NC(=O)c2ccccc2OC)cc1OC | 102 | /
O=C(CCSCc1cnn(-c2ccccc2)c1-n1cccc1)NCc1ccc2c(c1)OCO2 | 124 | 2
CCCC1CCC(c2ccc(C(=O)CCN(C)C)cc2)CC1 (stereo unspecified) | -0.5* | 20
CCOc1ccc(/C=C(\C(=O)N2CCCC2)n2ccccc2=O)cc1 | 96 | -9
CCn1c(CSC/C=C/c2ccccc2)nc2cc(S(=O)(=O)N3CCOCC3)ccc21 | 95 | 12
c1ccc2cc3c(Nc4ccc(N5CCOCC5)cc4)ccnc3cc2c1 | 99 | 18
CCN1C(=O)C(=Cc2ccc(N3CCCC3)cc2)C(=O)N(CC)C1=S | 85 | -2
O=C(c1ccco1)N1CCN(S(=O)(=O)c2c(F)cccc2F)CC1 | / | -3
CCN1C(=O)c2ccccc2Sc2ccc(NC(=O)Nc3ccccc3OC)cc21 | 111 | /
Cn1nnnc1SCC1=C(C(=O)O)N2C(=O)C(NC(=O)C(OC=O)c3ccccc3)C2SC1 (stereo unspecified) | -0.7* | /
CCc1oc2ccccc2c1C(=O)c1cc(Br)c(O)c(Br)c1 | 4.4*! | /
NC(=NCCCCCCN=C(N)/N=C(\N)Nc1ccc(Cl)cc1)/N=C(\N)Nc1ccc(Cl)cc1 | -0.8* | /
CO[C@H]1C=CO[C@@]2(C)Oc3c(C)c(O)c4c(O)c(c5c(nc6cc(C)ccn65)c4c3C2=O)NC(=O)C(C)=CC=C[C@H](C)[C@H](O)[C@@H](C)[C@@H](O)[C@@H](C)[C@H](OC(C)=O)[C@@H]1C | 82 | /
CC(=O)Nc1cc(C2CC2)[nH]n1 | 74 | /
Nc1cc(C(F)(F)F)c[nH]c1=O | 97 | 14
CCc1c(C)c2cc3c(-c4cccc(OC)c4)coc3cc2oc1=O | 90 | -22
Cn1c(CC23CC4CC(CC(C4)C2)C3)nnc1SCC(N)=O | 109 | 4
O=C(c1c(Cl)nc2sccn12)N1CCOCC1 | 106 | 23
O=C1CCCC/C1=C/Nc1ccc(N/C=C2/CCCCC2=O)cc1 | 131 | -7
COC(=O)c1ccc(NC(C)=O)cc1 | 76 | 2
